In all, about 360,000 compounds went through this assay and about 25,000 (6.9%) were called active. Not shown: some 9% with an inconclusive outcome. The sample as a whole holds a higher share of actives than the screen did. A number with no mark means an inactive call. Calls come from the whole dose curve; as a rule, active = well fitted inhibition curve with a large enough effect; inconclusive = small, poorly fitted or top-dose-only effect; inactive = flat fitted curve, though single readings scatter.
Potency is the fitted concentration of half-maximal effect.

Luciferin 4-monooxygenase (Photinus pyralis), sequence (P08659 whole entry, looked up): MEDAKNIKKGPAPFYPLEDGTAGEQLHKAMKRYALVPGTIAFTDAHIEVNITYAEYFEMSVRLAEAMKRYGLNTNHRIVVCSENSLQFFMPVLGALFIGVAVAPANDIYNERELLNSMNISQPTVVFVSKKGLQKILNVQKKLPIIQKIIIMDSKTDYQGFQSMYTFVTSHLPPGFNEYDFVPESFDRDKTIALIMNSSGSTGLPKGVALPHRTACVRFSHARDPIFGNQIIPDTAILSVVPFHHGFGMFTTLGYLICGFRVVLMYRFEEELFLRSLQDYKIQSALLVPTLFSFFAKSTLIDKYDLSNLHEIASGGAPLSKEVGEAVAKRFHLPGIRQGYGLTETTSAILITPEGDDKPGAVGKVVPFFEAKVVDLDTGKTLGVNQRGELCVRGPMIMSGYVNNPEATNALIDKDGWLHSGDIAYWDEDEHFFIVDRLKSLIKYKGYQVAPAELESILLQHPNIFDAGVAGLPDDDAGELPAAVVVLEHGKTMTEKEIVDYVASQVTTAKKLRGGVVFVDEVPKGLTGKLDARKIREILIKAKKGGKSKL

The assay concerns the target Luciferin 4-monooxygenase (Photinus pyralis) (UniProt P08659). The experiment in a line: qHTS profiling assay for firefly luciferase inhibitor/activator using purifed enzyme and Km concentrations of substrates (counterscreen for miR-21 project).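 For activity change, negative = inhibition: plate controls were vehicle for no effect and reference inhibitor for full effect.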 Note: nearly all actives have a fitted effect of over 55% in size. The conditions noted are these: purified FLuc, luminescence inhibition; series mostly up to 57.5 µM; activity change, negative = inhibition: at the top concentration. An outline of the steps: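 Purified P. pyralis luciferase, 10 nM final, with Km-level 10 uM D-luciferin and 10 uM ATP in 50 mM Tris acetate pH 7.5, 10 mM Mg acetate, 0.01% Tween-20, 0.05% BSA; 6-point qHTS titration about 60 µM downward; luminescence read.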
For orientation: qHTS replaces the single test concentration by a dilution series.
For `Cc1ccc(Cl)cc1NC(=O)/C(C#N)=C\c1cn(Cc2ccc(F)cc2)c2ccccc12`, the “activity change, negative = inhibition” value was 0.524%.

`CCOC(=O)N1CCC(NC(=O)c2cnn(-c3cccc(C)c3)c2C2CCN(C(=O)OC(C)(C)C)CC2)CC1`: the “activity change, negative = inhibition” value was 1.48%. Consider `COc1ccc2sc(-c3ccc(N(C)C)cc3)c(C#CCO)c2c1`, for which the Potency is 8.49 µM (active).

Turning to `CC(=O)Nc1cccc(-c2cnc3ccccc3n2)c1`, the Potency was 12 µM (active).

As for `Cc1ccccc1-c1nc2cc(NC(=O)c3cccc(OCCC(C)C)c3)ccc2o1`, the “activity change, negative = inhibition” value was -3.07%. In the case of `Cc1noc(C)c1COc1cccc(C(=O)Nc2cccnc2)c1`, the “activity change, negative = inhibition” value was -4.82%. On the same count and under the same terms, the result for `CC(C)CN(C(=O)CSc1ncnc2sccc12)C1CCS(=O)(=O)C1` (stereo not given) reads 3.7%; that for `COC(=O)c1ccc(NS(=O)(=O)c2cc3c4c(c2)C(C)C(=O)N4CCC3)cc1` (stereo not given), -0.997%; that for `CCOC(=O)c1cccc(NC(=O)Cn2cnc3nc4c(cc3c2=O)CCCC4)c1`, -14.8%.

`CC(C)(C)c1cc(C(=O)N/N=C/c2ccc([N+](=O)[O-])s2)n[nH]1`: the Potency entry is “inactive”.

Take `CC(C)(C)c1cc(=O)n2c(nc3ccccc32)[nH]1`: the Potency is 21.3 µM (active). On the same count and under the same terms, in the case of `Cc1ccc(C(=O)CSc2nc3ccccc3c(=O)n2N)o1` it was 12 µM (active). As to `COc1ccc(-c2nc(Cn3c(=O)cc(C)c4c(C)nn(-c5ccccc5)c43)c(C)o2)c(OC)c1`, the “activity change, negative = inhibition” value was 0.0062%. Same read-out and setting: the result for `COc1ccc(-c2nnc(SCC(=O)Nc3ccc(C(C)C)cc3)nc2-c2ccc(OC)c(OC)c2)cc1OC` reads 4.68%. Same read-out and setting: in the case of `COc1ccc(NC(C(=O)Nc2cccc(C(C)=O)c2)c2ccccc2)cc1` (stereo not given) it was -17.4%. Regarding `COc1ccc(C(=O)NCC(=O)N/N=C/c2cccnc2)cc1`, the “activity change, negative = inhibition” value was 2.39%. For the compound `Cc1nc2ccccc2c(=O)n1NC(=O)c1ccc(Cl)c([N+](=O)[O-])c1`, the “activity change, negative = inhibition” value is 6.72%. Still for that read-out and setting: the result for `Cc1ccc(CNS(=O)(=O)c2ccc(-c3cc(C(F)(F)F)on3)s2)cc1` reads 7.56%. For the compound `CC(=O)C1=C(C)NC(=O)NC1c1ccc2c(c1)OCO2` (stereo not given), the “activity change, negative = inhibition” value is 4.8%. On to `Cc1cccc(NC(=O)Nc2ccc3c(c2)OCO3)n1`, for which the Potency was 2.69 µM (active). Take `COC(=O)c1cccc(Cn2nnc3sc4c(c3c2=O)CCC(C(C)(C)C)C4)c1` (stereo not given): the “activity change, negative = inhibition” value was 6.43%.

`O=C(CSc1nc(Nc2ccc(F)c(F)c2)c2ccccc2n1)c1ccc(Cl)cc1`: the “activity change, negative = inhibition” value was -3.03%. For the compound `COc1ccc(C2=NN(C(=O)c3cccnc3)C(c3ccccc3)C2)cc1` (stereo not given), the “activity change, negative = inhibition” value was -10.9%.

With `COc1cc(C(=O)NCC(c2ccc(Cl)cc2)N2CCOCC2)cc(OC)c1OC` (stereo not given), the “activity change, negative = inhibition” value is 1.1%. On to `CC(OC(=O)/C=C/c1ccccc1)C(=O)NC1CCCCC1C` (stereo not given), for which the “activity change, negative = inhibition” value was 3.73%.

Turning to `CC1=C(C(=O)OCc2ccc(C)cc2)C(c2ccccc2Cl)CC(=O)N1` (stereo not given), the “activity change, negative = inhibition” value was -12.5%. On the same count and under the same terms, in the case of `C/C(=N\NC(=O)COc1c(C)cccc1C)c1cccs1` it was 6.97%; in that of `CC(=O)c1ccc(NC(=O)c2ccc3c(Cl)c4c(nc3c2)CCCC4)cc1`, 3.57%; in that of `CCc1ccccc1NC(=O)c1ccc(F)c(S(=O)(=O)NC2CCCCCC2)c1`, -2.22%. The same measure, in the same setting: the result for `COc1ccc(-c2c(C)c3ccc(O)c(CN4CCCC4)c3oc2=O)cc1OC` reads -0.838%. The same measure, in the same setting: in the case of `Cc1nnsc1C(=O)N/N=C/c1ccccc1Cl` it was -0.786%; in that of `O=C(COC(=O)c1ccccc1SCC(=O)NC1CCCCC1)NC1CCCCC1`, 4.43%.

For the compound `Cc1ccc(S(=O)(=O)N2CC(O)C[C@H]2C(=O)OCC(=O)Nc2ccc(N3CCOCC3)cc2)cc1C` (stereo not given in full), the “activity change, negative = inhibition” value is -11.1%. Take `CN(C(=O)CSc1nnc(-c2ccc3c(c2)OCO3)o1)C1CCS(=O)(=O)C1` (stereo not given): the “activity change, negative = inhibition” value is -0.842%. Same read-out and setting: the result for `N#Cc1nc(/C=C/c2ccc(F)cc2)oc1NCc1ccc(F)cc1` reads -12.8%. With `CCOCCCNC(=O)c1c(NC(=O)Cc2coc3c(C)c(C)ccc23)sc2c1CCC2`, the “activity change, negative = inhibition” value is -13.5%. The same measure, in the same setting: in the case of `CC(C)(C)OC(=O)N1CCC(c2c(C(=O)NCCc3ccsc3)cnn2-c2ccc(F)cc2F)CC1` it was -7.33%. Still for that read-out and setting: the result for `Cc1ccc(C(C)C)c(OCCSc2nc3ccccc3n2CC(=O)O)c1` reads -0.728%; that for `Cc1ccc(C)c(CNC(=O)c2cc3ccccn3n2)c1`, -5.12%; that for `CCCSc1ncc(Cl)c(C(=O)Nc2sc3c(c2C(=O)NCCOC)CCCC3)n1`, -5.29%. In the case of `CCCN(CCC)C(=O)Cn1c(=O)n(-c2ccc(Cl)cc2)c(=O)c2c3c(sc21)CCCCC3`, the “activity change, negative = inhibition” value was 4.78%.

`CCOC(=O)c1c(NC(=O)Cc2coc3ccc(CC)cc23)sc2c1CCC2`: the “activity change, negative = inhibition” value was 3.62%. As to `COc1ccc2cc(-c3nc(Cl)c4c5c(sc4n3)CC(C)CC5)c(=O)oc2c1` (stereo not given), the “activity change, negative = inhibition” value was -5.25%. Same read-out and setting: in the case of `COc1ccc(C(=O)NCc2ccc(C)cc2)cc1S(=O)(=O)N1CCCC1` it was -0.328%; in that of `Cc1oc2ncnc(N3CCCCC3)c2c1C(=O)N1CCN(c2cccc(Cl)c2)CC1`, -3.14%. For `COc1ccc(-c2cc3ccc(OCc4nn[nH]n4)cc3oc2=O)cc1`, the Potency is 1.69 µM (active).

Regarding `Cc1ccc(Nc2nc(-c3sc(NC(=O)c4ccccc4)nc3C)cs2)cc1`, the Potency was 12 µM (active). Take `CC(C)(C)c1ccc(/C=C/C(=O)Nc2ncccn2)cc1`: the Potency is 4.78 µM (active).

As to `CCCOc1ccc(C2c3c(-c4ccccc4O)n[nH]c3C(=O)N2Cc2cccnc2)cc1` (stereo not given), the “activity change, negative = inhibition” value was -13.9%. Same read-out and setting: the result for `Cc1ccc(C)c(NC(=O)CSC2=Nc3ccccc3N=C(c3ccc(F)cc3)C2)c1` reads -5.62%.

(Values after PubChem BioAssay AID588342 (National Center for Advancing Translational Sciences (NCATS), 2011).)
